Compound activity (PubChem BioAssay)
PrP UTR inh: inhibition of PrP 5' UTR reporter expression; cell-based PrP 5' UTR mRNA reporter, plate reader; inhibition, % (concentration not given with the values); actives 0.35% (n = 340,000); in the data active = inhibition above about 52%; also: 0 = median of the neutral control wells
SSB-PriA inh: inhibitors of Klebsiella pneumoniae PriA binding to SSB C-terminal tail; inhibition, % at 33 µM; actives 0.6% (n = 430,000); AlphaScreen SSBct-PriA binding, biotinylated peptide; in the data active = inhibition mostly above about 37%, no sharp cut-off; inactive = mostly below about 20%;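 also: plate controls were negative control peptide for no effect and reference peptide for full effect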
PrPC surface inh: inhibitors of human cell surface prion protein PrPC; P04156; TR-FRET read-out; inhibition, % at 13.8 µM; actives 0.43% (n = 370,000); AID 720596; in the data active = inhibition above about 24%; also: 0% = median of the test wells and 100% = reference compound wells
PfHsp40 rescue: rescue of PfHsp40-mediated yeast toxicity | actives 0.68% (n = 340,000) | AID 504582 | S. cerevisiae expressing PfHsp40, growth rescue, ATP luminescence | growth rescue, % at 12.5 µM; in the data active = growth rescue above about 28%, passing the limit was not always enough; inconclusive = no clear call, values can overlap the other calls;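 also: yeast W303a lacking pdr1 and pdr3 grown in galactose medium; growth measured after three days at 30 °C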
BJeLR viability: BJeLR cell viability loss; BJeLR (HRASV12) viability, CellTiter-Glo ATP luminescence, 48 h; inhibition, % (no concentration beside the values); actives 0.17% (n = 300,000); in the data active = inhibition above about 50%; inconclusive = no clear call, values can overlap the other calls
Y pestis TopoI: blocks Yersinia pestis topoisomerase I activity. activity, % at 10 µM. actives 0.064% (n = 360,000). AID 504884. Y. pestis Topo-I cleavage product accumulation, plate reader; in the data active = activity above about 50%, passing the limit was not always enough; inconclusive = no clear call, values can overlap the other calls
PrP UTR cherry: prion 5' UTR mRNA inhibition, cherry-pick retest; shares compounds with PrP UTR inh; cell-based prion protein 5' UTR reporter, plate reader; inhibition, % at 2.5 µM; actives 48% (n = 1,100); in the data active = inhibition above about 54%; inconclusive = no clear call, values can overlap the other calls
Starred values were filed as active, the others as inactive; ? = inconclusive; . = no result shown. Hits are enriched below; roughly 1.7% of the tested compounds scored in any of these assays.

SMILES	PrP UTR inh	SSB-PriA inh	PrPC surface inh	PfHsp40 rescue	BJeLR viability	Y pestis TopoI	PrP UTR cherry
CSc1sc(C(=O)O)c2c1C(=O)CC(C)(C)C2	-16	-11	-3	-1	-13	-3	.
C[C@]12CC[C@H]3C(CCC4(O)CC(O)CC[C@]34C=O)C1=CC[C@H]2c1ccc(=O)oc1 (stereo not given in full)	.	-9	6	-2	14	2	.
CCOc1ccccc1N(CC(=O)Nc1cccnc1)S(=O)(=O)c1ccc(C)cc1	54*	-8	1	0	-4	20	-17
COc1cc(SC)ccc1C(=O)Nc1ccc(Br)cn1	68*	-3	-7	0	4	4	67*
O=C(CSc1nccn(-c2cccc3ccccc23)c1=O)NC1CCCCC1	.	29	.	.	.	.	.
N/C(=N\OCc1ccc([N+](=O)[O-])cc1)c1ccccn1	85*	.	.	-2	16	.	80*
Cc1ccc(CNC(=O)c2cc3c(=O)n4ccccc4nc3n(CCO)c2=N)cc1	.	-9	.	.	.	.	.
Cc1ccc(S(=O)(=O)N(C)c2c(C)ccc(S(=O)(=O)NC(C)(C)C)c2C)cc1	82*	-2	-1	0	5	3	-39
Cc1c(N(C)CS(=O)(=O)O)c(=O)n(-c2ccccc2)n1C	58*	-9	-2	-1	.	-1	-26
CCSc1nnc(NC(=O)c2cnccn2)s1	.	-6	.	.	-12	.	.
O=C1c2cccc3cc([N+](=O)[O-])cc(c23)C(=O)N1CCN1CCCC1	90*	3	-8	0	96*	-15	82*
O=S(=O)(NCCOc1cccc(C(F)(F)F)c1)c1ccc(Cl)s1	.	-52	.	.	.	.	.
Cc1ccc2nc(-c3ccccc3)nn2c1	61*	-14	3	-1	.	3	?
CCOc1ccccc1C(=O)N1CCN(c2ccc(C(F)(F)F)cn2)CC1	62*	-8	3	2	-3	28	8
CN(C)CCNc1ccc2ncn3c4ccc(O)cc4c(=O)c1c23	93*	22	-18	0	.	-42	60*
Cc1sc2ncnc(SCC(=O)N3CCCCC3)c2c1C	-19	-12	7	0	-3	6	.
O=C(c1ccco1)c1ccc(CNS(=O)(=O)c2cc3c4c(c2)CCN4C(=O)CC3)s1	.	-17	.	.	.	.	.
O=C(NCCc1ccccc1F)c1ccc2c(c1)OCCO2	89*	-20	-6	-1	-4	12	93*
COc1ccc(C(C)n2c(=O)[nH]c3c(-c4ccccn4)nsc3c2=O)cc1OC (stereo not given)	.	-16	.	.	.	.	.
CCOc1ccc2ccccc2c1C(=O)NCCn1nc(-c2ccncc2)cc1C	.	-5	.	.	.	.	.
Cc1c(C(=O)OC2CCCC2)[nH]c2c1C(=O)CC(c1ccco1)C2 (stereo not given)	61*	-7	16	2	28	-4	73*
COc1cc(C)c(C)cc1S(=O)(=O)NCC1CCN(C(=O)c2ccoc2)CC1	.	-13	.	.	.	.	.
Cc1cc[n+](-c2[nH]c(=O)sc2/C=N\NC(=O)c2ccccc2[O-])cc1	.	10	.	.	.	.	.
COc1cc(NC(=O)c2cccs2)c(C(=O)OCC(=O)c2cc(C)n(-c3ccccc3)c2C)cc1OC	71*	-11	-5	0	0	-6	73*
O=c1c2ccccc2nc(-c2ccccc2)n1-c1ccccc1O	-22	-4	-6	0	3	-19	.
SMILES	PrP UTR inh	SSB-PriA inh	PrPC surface inh	PfHsp40 rescue	BJeLR viability	Y pestis TopoI	PrP UTR cherry
COc1ccccc1C(=O)Nc1nc2ccccc2s1	92*	-8	4	-3	46	3	93*
COc1ccc(C(=O)Nc2nc3ccccc3s2)c(OC)c1	95*	0	4	0	53*	1	95*
COc1ccc(CCNC(=O)Cc2cc(=O)[nH]c(SCc3cccc(Cl)c3)n2)cc1	.	-16	.	.	.	.	.
O=C(c1ccco1)N1CCN(S(=O)(=O)/C=C/c2ccccc2)CC1	56*	-15	-3	0	7	3	11
Cc1nc(SCC(=O)Nc2sc3c(c2C(N)=O)CCC3)c2c3c(sc2n1)CCC3	.	-10	.	.	.	.	.
CC1CCC(C(C)C)C(OP(=O)(Nc2ccccc2)OC2CC(C)CCC2C(C)C)C1 (stereo not given)	.	-1	.	.	.	.	.
O=C(COC(=O)c1ccc([N+](=O)[O-])s1)NCc1ccccc1	-11	-6	-5	-1	-15	0	.
O=C(NCc1cccs1)N1CCN(CC(O)c2ccco2)CC1 (stereo not given)	.	-8	.	.	.	.	.
O=C(/C=C/c1cccs1)Nc1ccc(Br)cn1	61*	-20	-4	1	53*	11	84*
CN(C)S(=O)(=O)Oc1cccc(C(=O)Nc2ccccc2Cl)c1	-46	-9	4	0	4	-1	.
COc1ccc2c(CC(=O)Nc3nc(C)cs3)coc2c1	-28	3	3	-1	1	-3	.
Cn1cnc2nc[nH]c2c1=O	55*	-15	6	-1	.	-5	-7
C=CCn1c(SCC(=O)N(C)C)nc2scc(-c3ccc(C)cc3)c2c1=O	.	-23	.	.	.	.	.
Cc1cc(-c2ccccc2)nc2oc(C(=O)NN)c(N)c12	72*	-7	-13	0	5	-3	1
CCc1ccc([C@@H]2CC=C(C(=O)O)[C@H](c3ccc(C)cc3)N2S(=O)(=O)c2ccc(C)cc2)cc1	-60	1	-2	14	.	14	.
O=C(O)COCC(=O)N1CCN(c2cc(C(F)(F)F)nc3ccccc23)CC1	-34	-4	4	-1	1	3	.
CCc1ccccc1NC(=O)CSc1nc2ccccc2nc1N1CCOCC1	58*	-8	6	1	-5	-4	-8
Cc1ccc(C(c2nnnn2CC2CCCO2)N2CCN(Cc3ccccc3)CC2)cc1 (stereo not given)	67*	1	-12	0	2	29	2
CCOc1ccc2nc(NC(=O)c3ccccn3)sc2c1	63*	-10	22	3	24	4	46
COc1cc(C2C(C#N)=C(N)Oc3cc(N)ccc32)cc(OC)c1OC (stereo not given)	67*	8	-9	1	.	-6	88*
N#Cc1ccc(C(=O)NCC2CCN(Cc3ccco3)CC2)cc1	.	-2	.	.	.	.	.
COC(=O)c1ccc(COc2ccccc2/C=N/Nc2cccc(C(=O)O)c2)cc1	77*	.	1	0	.	21	-34
O=C(Cc1cc(=O)[nH]c(SCc2ccccc2)n1)Nc1nccs1	.	-9	.	.	.	.	.
O=C(Nc1ccc(-c2ccc3nnc(-c4ccccn4)n3n2)cc1)C1CCCC1	.	-10	.	.	.	.	.
